# D2 antag – antagonists of human D2 dopamine receptor; HEK293 TREx D2 cells, calcium flux, dopamine EC80; 340,000 compounds, 2% hits; AID 485344; P14416; inhibition, % at 10 µM; in the data active = inhibition above about 30%; inactive = below that, where a call was filed; note: 0% is about no effect
# Target sequence (P14416 whole entry, looked up): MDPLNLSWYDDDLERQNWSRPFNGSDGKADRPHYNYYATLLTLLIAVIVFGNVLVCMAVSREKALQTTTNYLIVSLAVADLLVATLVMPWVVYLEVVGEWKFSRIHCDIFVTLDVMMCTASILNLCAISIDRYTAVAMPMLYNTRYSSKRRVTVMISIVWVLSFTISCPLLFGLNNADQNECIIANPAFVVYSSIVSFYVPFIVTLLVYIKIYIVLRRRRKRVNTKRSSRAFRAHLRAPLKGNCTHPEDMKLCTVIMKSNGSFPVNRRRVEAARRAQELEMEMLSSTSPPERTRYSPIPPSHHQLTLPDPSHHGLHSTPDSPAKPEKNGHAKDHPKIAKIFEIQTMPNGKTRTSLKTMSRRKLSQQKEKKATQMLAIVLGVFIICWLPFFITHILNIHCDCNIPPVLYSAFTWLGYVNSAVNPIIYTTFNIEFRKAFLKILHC
#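 Inhibition of EC80 dopamine-driven calcium flux, recorded kinetically, defines activity here; cells are a tetracycline-induced HEK293 T-REx line expressing force-coupled D2.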
# D2 ag-1 – agonists of human D2 dopamine receptor | HEK293 T-REx D2 cells, calcium flux agonist mode | activation, % at 2 µM | 340,000 compounds, 0.53% hits | AID 485358;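 active = activation over 3 SD above normal in the single-dose calcium agonist read, cut at about 30% in these data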; note: 0% is about no effect
#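 Calcium-flux readout, 1 cycle/sec over 180 s following compound pin transfer, in inducible HEK293 Trex D2 cells (force-coupled); dopamine controls included. Positive calcium responses during this window marked compounds as potential agonists.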
# D2 PAM-1 – potentiates the human D2 dopamine receptor allosterically; P14416; DiscoveRx D2 beta-arrestin cells, luminescence, 90 min; 100% = 57 uM dopamine signal; potentiation, % (concentration not given with the values); 360,000 compounds, 0.23% hits; in the data active = potentiation above about 50%; inconclusive = mostly about 30% to 49%
#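 PathHunter D2 cells, attached overnight at 37 deg C, received compound in DMSO plus dopamine at EC20 (50 nM final) for 90 min at 37 deg C. Beta-arrestin recruitment was read as luminescence after 1 h with detection reagent at ambient temperature.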
# D2 PAM-2 – positive allosteric modulators of human D2 dopamine receptor. P14416. HEK293 T-REx D2, calcium flux, EC20 dopamine potentiation. potentiation, % at 10 µM. 340,000 compounds, 0.34% hits;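 active = potentiation over 3 SD above the plate norm, cut at about 30% in these data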; note: 0% is about no effect
#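 Cells plated with tetracycline inducer and held overnight at 30 C; calcium dye loaded 30–90 min at room temperature; baseline taken, compound added and read 180 s; EC20 dopamine then added and read 180 s.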
# D2 ag-2 – agonists of human D2 dopamine receptor (beta-arrestin) | P14416 | DiscoveRx PathHunter D2 beta-arrestin, luminescence, 90 min; 100% = 57 uM dopamine signal | activation, % (test concentration not listed) | 360,000 compounds, 0.084% hits | AID 624465; in the data active = activation above about 40%; inconclusive = between about 15% and that limit
#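 Agonist mode: compounds alone added to overnight-plated D2 PathHunter cells for 90 min at 37 C, with 57 uM final dopamine (EC100) defining full response. Beta-arrestin recruitment detected by chemiluminescent reagent, read after 1 h at ambient temperature.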
# * = called active by the depositor; ? = inconclusive; . = no result shown. Rows were chosen to be rich in hits. Some 2.4% of all compounds tested hit in one or more screens of this group.
SMILES,D2 antag,D2 ag-1,D2 PAM-1,D2 PAM-2,D2 ag-2
CC(C)(CO)Nc1nc(N2CCCC2)nc(N2CCCC2)n1,47*,0,-23,-7,-3
CCCCCSc1nc2sc3c(c2c(=O)n1-c1ccc(OC)cc1)CCN(C(C)=O)C3,.,-1,.,17,.
COc1ccc(NC(=O)C2(c3ccc(NC(=O)c4ccc(C)cc4)cc3)CCCC2)cc1,34*,0,8,-4,0
COc1cc(NC(=O)CN2CCCN(Cc3cccc(F)c3)S2(=O)=O)cc(OC)c1,.,1,.,-21,.
N/C(=N\OC(=O)c1ccco1)c1cccc([N+](=O)[O-])c1,-5,1,81*,-2,?
CC1CCN(S(=O)(=O)c2cc(C(=O)NC3(C)CCS(=O)(=O)C3)ccc2Br)CC1 (centres undefined),31*,0,-4,-3,12
CCCCC(CC)CNC(=O)c1ccc2c(=O)n(CCOC)c(=O)[nH]c2c1 (centres undefined),.,-1,.,.,.
CCOc1ccc(OCC)c(NC(=O)CCc2nc3cccnc3n2-c2ccccc2)c1,.,-1,.,13,.
Cc1cccc(Cn2c(CNS(=O)(=O)c3ccc4c(c3)CCCC4)nc3cccnc32)c1,.,0,.,9,.
Cc1cccc(C)c1NC(=O)CN1C(=O)C2CC=CCC2C1=O (centres undefined),57*,0,1,-4,-6
O=C(CC(c1cccs1)N1Cc2ccccc2C1=O)Nc1ccc(Cl)cc1 (centres undefined),.,0,.,2,.
Cc1nc2sccn2c(=O)c1S(=O)(=O)N1CCN(c2ccccc2)CC1,5,0,1,-2,-2
Cc1ccc(Nc2c([N+](=O)[O-])c(=O)oc3ccccc23)cc1,31*,1,-18,-9,-7
O=C(NCCc1ccccc1)c1ccc(CSc2nc3ccncc3n2Cc2ccc(F)cc2)cc1,.,1,.,-3,.
CC(=O)c1cccc(NC(=S)N2CCN(c3ccccn3)CC2)c1,18,40*,-9,-6,-1
COc1ccc(CCNS(=O)(=O)c2ccc(C3CNC(=O)C3)cc2)cc1OC (centres undefined),.,.,3,.,0
O=C(c1ccc(F)cc1)N1CCC(C(=O)N2CCN(Cc3ccc4c(c3)OCO4)CC2)CC1,31*,4,-8,-12,-2
COc1ccccc1-c1oc2ccccc2c1C#CC(C)(C)O,52*,0,-7,-18,-2
Cc1noc(C)c1CSc1nc2[nH]ncc2c(=O)n1-c1ccccc1,-28,0,-6,32*,-3
CCOC(=O)c1ccc(NS(=O)(=O)c2ccc(Br)s2)cc1,.,-1,.,-1,.
COc1ccccc1NC(=O)c1cc2cc3ccc(OC)c(Cl)c3nc2s1,.,-1,.,0,.
COc1ccc(C(=O)c2c[nH]cc2-c2ccccc2)cc1,40*,-2,-7,5,-1
COc1ccc(C(C)(C)C)cc1NC(=O)CCCn1c(=O)oc2ccccc21,51*,-2,-22,-28,-3
Cn1c(=O)c2c(nc(N/N=C/c3cccs3)n2C)n(C)c1=O,-4,0,3,6,2
COc1cc(C(=O)O)nc2ccc([N+](=O)[O-])cc12,38*,2,-1,2,4
SMILES,D2 antag,D2 ag-1,D2 PAM-1,D2 PAM-2,D2 ag-2
O=C(COC(=O)C1CCN(c2ccc(C(F)(F)F)cn2)CC1)Nc1ccc(Cl)cn1,10,1,-4,2,-6
O=C(O)c1cccc(CN2C(=O)S/C(=C/c3cccc([N+](=O)[O-])c3)C2=O)c1,34*,0,2,4,-1
COc1ccc(NC(=O)Nc2cc(C(=O)NCc3ccc(C)cc3)ccc2N2CCCC2)cc1,.,.,.,2,.
COc1ccc(C2CC(c3cc(Br)ccc3F)n3nnnc3N2)cc1 (centres undefined),12,0,19,34*,0
O=C(Nc1ccccc1)c1ccc2nc(-c3ccco3)c(-c3ccco3)nc2c1,1,-2,?,25,7
N#C/C(=C\c1ccc(N2CCCCC2)o1)C(=O)Nc1cccc(Br)c1,13,95*,-13,-6,-4
O=C(Nc1cccc(S(=O)(=O)C(F)F)c1)c1ccc(S(=O)(=O)N2CCCC2)cc1,59*,-1,4,-15,3
CCn1nc(CC(=O)Nc2ccc(-n3cnnn3)c(C)c2)c2ccccc2c1=O,1,-1,-7,0,-4
CN(Cc1ccccc1)C(=O)C1CCC(CNS(=O)(=O)c2ccc3c(c2)CCCC(=O)N3)CC1 (centres undefined),.,1,.,7,.
O=C(Nc1ccccc1C(=O)NC1CC1)c1ccc([N+](=O)[O-])o1,-3,0,59*,16,?
Cc1csc(NC(=O)C2CCCN(S(=O)(=O)c3ccc(Br)s3)C2)n1 (centres undefined),38*,-1,-21,-10,-1
CCN(C(=O)c1cc2c(=O)n(CC)c3ccccc3c2s1)c1cccc(C(F)(F)F)c1,.,0,.,15,.
O=c1c(S(=O)(=O)c2ccccc2)cn(Cc2ccc(F)cc2)c2cc(N3CCCC3)c(F)cc12,.,1,.,-4,.
Cc1nn(-c2ccccc2)c(C)c1C(=O)OCC(=O)N(C)C1CCS(=O)(=O)C1 (centres undefined),38*,1,-2,0,-1
Cc1c(NC(=O)c2cccnc2Cl)c(=O)n(-c2ccccc2)n1C,36*,0,-6,-8,-5
COc1ccc(-n2nc([N+](=O)[O-])c(=NCCc3ccc(C)cc3)n2O)cc1,6,-1,71*,1,?
COCCn1c(C)cc(O)c(C(c2ccccc2)N2CCC(C)CC2)c1=O (centres undefined),.,.,.,3,.
COc1ccc(COCC(O)CN(Cc2ccccc2)C(C)C)cc1OC (centres undefined),31*,1,-6,-3,0
Brc1ccccc1OCCCCCN1CCCC1,-24,-1,.,-22,.
O=C(CS(=O)(=O)c1cccc2nsnc12)N1CCN(c2cccc(C(F)(F)F)c2)CC1,.,0,.,-5,.
CCCCNc1ccc(C(CC(N)=O)NC(=O)Cc2cccc3ccccc23)cc1[N+](=O)[O-] (centres undefined),-1,1,-1,-5,-1
CC(C)(CO)NS(=O)(=O)c1ccc2c(c1)C(=O)c1cc(S(=O)(=O)NC(C)(C)CO)ccc1-2,-8,3,0,-5,-1
COc1cc(CN2CCN(Cc3ccc(C)cc3)C(CCO)C2)cc(OC)c1O (centres undefined),57*,1,-16,-18,3
COc1cccc(Nc2nnc(-c3cc4ccc(O)cc4oc3=O)s2)c1,.,.,.,-6,.
CSCSC1=C(C#N)C(c2ccc(Cl)cc2)C(C(C)=O)=C(C)N1 (centres undefined),32*,2,.,-4,.
COc1ccc(-c2ccc(-c3nnc(Cc4ccc(OC)c(OC)c4)o3)cc2)cc1,30*,0,-2,-8,-2
